# Where a name gives a salt, the structure may show the parent alone.
# System: MDA-MB-468
# Test: phospho-S6 immunofluorescence (DAPI-normalised), per-plate z-score; higher = higher phospho-S6 signal (less pathway suppression)
# Conditions: 24 h
# Procedure: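 GPCR-targeted compound library (MedChemExpress HY-L006) tested on MDA-MB-468 PTEN-null TNBC cells in 384-well plates at 0.1, 1 or 10 uM, combined with vehicle, GDC0941 450 nM or lapatinib 1 uM, for 24 h. Phospho-S6 (S240/244) immunofluorescence normalised to DAPI and expressed as a per-plate z-score; values are the mean of biological triplicates.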
structure (smiles),measurement,setting,value
COC(c1ccccc1)(c1ccccc1)[C@H](Oc1nc(C)cc(C)n1)C(=O)O [Ambrisentan] (compound 10 µM),phospho-S6 immunofluorescence (z-score),co-treatment: GDC0941 450 nM,1.18
same,phospho-S6 immunofluorescence (z-score),co-treatment: lapatinib 1 uM,0.5
same,phospho-S6 immunofluorescence (z-score),co-treatment: vehicle,-0.07
CC(CN(C)C)CN1c2ccccc2CCc2ccccc21 (centres undefined) [Trimipramine (maleate)] (compound 10 µM),phospho-S6 immunofluorescence (z-score),co-treatment: GDC0941 450 nM,-1.05
same,phospho-S6 immunofluorescence (z-score),co-treatment: lapatinib 1 uM,-2.53
same,phospho-S6 immunofluorescence (z-score),co-treatment: vehicle,-0.39
Cc1nccn1CC1CCc2c(c3ccccc3n2C)C1=O (centres undefined) [Ondansetron (hydrochloride dihydrate)] (compound 10 µM),phospho-S6 immunofluorescence (z-score),co-treatment: GDC0941 450 nM,0.11
same,phospho-S6 immunofluorescence (z-score),co-treatment: lapatinib 1 uM,-0.58
same,phospho-S6 immunofluorescence (z-score),co-treatment: vehicle,0.16
CN(C)CC/C=C1/c2ccccc2COc2ccc(CC(=O)O)cc21 [Olopatadine (hydrochloride)] (compound 10 µM),phospho-S6 immunofluorescence (z-score),co-treatment: GDC0941 450 nM,0.01
same,phospho-S6 immunofluorescence (z-score),co-treatment: lapatinib 1 uM,0.08
same,phospho-S6 immunofluorescence (z-score),co-treatment: vehicle,-0.35
CC(C)(Cc1nc(-c2ccc(O)cn2)no1)C(=O)NC1=C(C(=O)O)CCCC1 (compound 10 µM),phospho-S6 immunofluorescence (z-score),co-treatment: GDC0941 450 nM,0.73
same,phospho-S6 immunofluorescence (z-score),co-treatment: lapatinib 1 uM,0.37
same,phospho-S6 immunofluorescence (z-score),co-treatment: vehicle,1.12
CCC(=O)O[C@]1(C(=O)SCF)[C@H](C)C[C@H]2[C@@H]3C[C@H](F)C4=CC(=O)C=C[C@]4(C)[C@@]3(F)[C@@H](O)C[C@@]21C [Fluticasone (propionate)] (compound 10 µM),phospho-S6 immunofluorescence (z-score),co-treatment: GDC0941 450 nM,0.26
same,phospho-S6 immunofluorescence (z-score),co-treatment: lapatinib 1 uM,-0.29
same,phospho-S6 immunofluorescence (z-score),co-treatment: vehicle,-0.43
CN1[C@@H]2CC[C@H]1C[C@@H](OC(=O)c1c[nH]c3ccccc13)C2 [Tropisetron (Hydrochloride)] (compound 10 µM),phospho-S6 immunofluorescence (z-score),co-treatment: GDC0941 450 nM,0.95
same,phospho-S6 immunofluorescence (z-score),co-treatment: lapatinib 1 uM,-0.2
same,phospho-S6 immunofluorescence (z-score),co-treatment: vehicle,-0.04
c1cnc(NCc2ccc(CNc3ncccn3)cc2)nc1 (compound 10 µM),phospho-S6 immunofluorescence (z-score),co-treatment: GDC0941 450 nM,-0.12
same,phospho-S6 immunofluorescence (z-score),co-treatment: lapatinib 1 uM,-0.26
same,phospho-S6 immunofluorescence (z-score),co-treatment: vehicle,-0.11
COC1CCC(C(=O)c2ccc3nc4c(cc3c2)CCCO4)CC1 (centres undefined) (compound 10 µM),phospho-S6 immunofluorescence (z-score),co-treatment: GDC0941 450 nM,-0.83
same,phospho-S6 immunofluorescence (z-score),co-treatment: lapatinib 1 uM,0.85
same,phospho-S6 immunofluorescence (z-score),co-treatment: vehicle,0.02
OCCOCCN1CCN(Cc2cccc(Oc3ccccc3)c2)CC1 (compound 10 µM),phospho-S6 immunofluorescence (z-score),co-treatment: GDC0941 450 nM,-0.36
same,phospho-S6 immunofluorescence (z-score),co-treatment: lapatinib 1 uM,0.35
same,phospho-S6 immunofluorescence (z-score),co-treatment: vehicle,-1.04
CC[C@H](NC(=O)c1c(C)c(-c2ccccc2)nc2ccccc12)c1ccccc1 (compound 10 µM),phospho-S6 immunofluorescence (z-score),co-treatment: GDC0941 450 nM,-4.55
same,phospho-S6 immunofluorescence (z-score),co-treatment: lapatinib 1 uM,-3.25
same,phospho-S6 immunofluorescence (z-score),co-treatment: vehicle,-1.64
c1ccc2c(c1)CCCC2C1=NCCN1 (centres undefined) [Tetrahydrozoline (hydrochloride)] (compound 10 µM),phospho-S6 immunofluorescence (z-score),co-treatment: GDC0941 450 nM,0.32
same,phospho-S6 immunofluorescence (z-score),co-treatment: lapatinib 1 uM,0.87
same,phospho-S6 immunofluorescence (z-score),co-treatment: vehicle,0.75
CCC1(c2c[nH]cn2)Cc2ccccc2C1 [Atipamezole (hydrochloride)] (compound 10 µM),phospho-S6 immunofluorescence (z-score),co-treatment: GDC0941 450 nM,-0.61
same,phospho-S6 immunofluorescence (z-score),co-treatment: lapatinib 1 uM,0.37
same,phospho-S6 immunofluorescence (z-score),co-treatment: vehicle,1.24

# From the supplement of paper PMC7411640
